High-throughput results (PubChem BioAssay)
DT40 TDP1 CPT: growth inhibition of DT40 Tdp1-/-;hTDP1 cells with camptothecin (screen for TDP1 inhibitors); chicken DT40 Tdp1-/-;hTDP1 cells + 20 nM CPT, ATP luminescence, 48 h; Potency, µM (top dose mostly 46.2 µM), usual class: inhibitors; 420,000 compounds, 12% hits; AID 686979; also: nearly all actives have a fitted effect of over 55% in size
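Cell growth measured by CellTiter-Glo luminescence after a minimum 48 h, 37 C compound exposure with 20 nM CPT in Tdp1-knockout DT40 cells stably expressing hTDP1, seeded 400/well; qHTS titration format.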
HepG2 viability: counter-screen for TGF-b inhibitors: cytotoxicity in HepG2 cells; Potency, µM (series often up to 46.1 µM), actives largely listed as cytotoxic; 410,000 compounds, 0.76% hits; HepG2 CAGA-GFP viability, ATP luminescence, 18 h
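HepG2 CAGA-GFP cells (1000/well, DMEM with 1% FBS) received compound, then TGF-beta at 500 pg/mL final, and were incubated 18 hours at 37 degrees C. Viability was read by CellTiter-Glo luminescence. Media-only wells were set as complete cell-killing and DMSO as no toxicity.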
TDP1 block: inhibitors of human tyrosyl-DNA phosphodiesterase TDP1 | Q9NUW8 | recombinant TDP1, AlphaScreen DNA substrate cleavage | Potency, µM (doses to about 130 µM), usual class: inhibitors | 350,000 compounds, 0.28% hits | AID 485290; also: nearly all actives have a fitted effect of over 40% in size
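AlphaScreen read-out: signal falls as enzyme removes the 3' tyrosine-FITC from a 5'-biotinylated DNA oligo (15 nM, 5 min, RT). Enzyme was E. coli-made recombinant Tdp1 at 1 nM, exposed to compound for 15 min beforehand; beads 10 ug/ml, 10 min.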
TGFb inhibitor: TGF-b pathway inhibition | HepG2 CAGA-GFP TGF-b/SMAD3 reporter, GFP fluorescence, 18 h; TGF-beta stimulated, 500 pg/mL final | Potency, µM (highest dose often 46.1 µM), most hits filed as inhibitors | 410,000 compounds, 1.2% hits | AID 588855; also: nearly all actives have a fitted effect of over 65% in size
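GFP signal (ex488/em500-530) from TGF-beta-stimulated HEPG2 CAGA-GFP cells, 500 pg/mL final, 18 h at 37 degrees C in DMEM plus 1% FBS, normalized to unstimulated and DMSO-stimulated controls.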
IL1B secr inh: inflammasome signaling inhibition, IL-1 beta readout; THP-1 LPS/ATP IL-1B secretion, AlphaLISA, 16 h; active compounds read low; activity change, % at 57.5 µM; 360,000 compounds, 4.7% hits; AID 743279; in the data active = activity change below about -50%; inconclusive = mostly about -30% to -49%
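Secreted IL-1B measured by AlphaLISA bead assay after 16 h compound exposure of THP-1 cells; compounds (final up to 57.5 uM) added 1 h before LPS (250 ng/mL) and ATP (1.25 mM) stimulation; lower signal means less secretion.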
TDP1 cell noCPT: qHTS for Inhibitors of human tyrosyl-DNA phosphodiesterase 1 (TDP1): qHTS in cells in absence of CPT | DT40 Tdp1-/- hTDP1 cells, no CPT, ATP luminescence, 48 h | Potency, µM (top dose mostly 46.2 µM), usual class: inhibitors | 420,000 compounds, 15% hits | AID 686978, 2013; also: nearly all actives have a fitted effect of over 55% in size
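Growth of hTDP1-complemented DT40 Tdp1-knockout cells is measured by ATP luminescence after at least 48 hr compound exposure at 37 °C, with DMSO substituting for the 20 nM CPT used in the parallel screen.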
Each line names hits and unclear results; the compound was inactive in the other large screens. Compounds with a hit are over-represented: about 19% of the library has one in this group of screens. Unless noted, calls follow the shape of the dose curve; as a rule, active = well fitted curve in the direction sought with a large enough effect; inconclusive = small, poorly fitted or top-dose-only effect, or another doubt; inactive = no such curve, though single readings can be large; an effect the other way counts as inactive or inconclusive.

Cn1c(C2CCC2)nc2cc(C(=O)N3CCOc4ccccc4C3)cc(NC(=O)C3CCCO3)c21 (stereo not given)	none (no result: HepG2 viability, TDP1 block, TGFb inhibitor, IL1B secr inh)
CN(C)c1cccc(CNC(=O)c2csc([C@@H]3O[C@H](CO)[C@H](O)[C@H](O)[C@H]3O)n2)c1	none (no result: TDP1 block)
CC1=CC(=Nc2c(C)n(C)n(-c3ccccc3)c2=O)C=C(C)C1=O	DT40 TDP1 CPT inconclusive, TDP1 cell noCPT 20.6µM
CCC(C)(C)OC(=O)N[C@@H](Cc1c[nH]c2ccccc12)C(=O)N[C@@H](CCSC)C(=O)N[C@@H](CC(=O)O)C(=O)N[C@@H](Cc1ccccc1)C(N)=O	none (no result: HepG2 viability, TDP1 block, TGFb inhibitor, IL1B secr inh)
Cc1ccc(Cn2cc(/C=N/NC(=O)Cc3nnc(NC(=O)c4ccc(C)cc4)s3)c3ccccc32)cc1	DT40 TDP1 CPT 11.6µM, TDP1 cell noCPT 6.51µM
CCOc1ccc(OCC)c(NC(=O)C2CCCN2S(=O)(=O)c2cccc3cccnc23)c1 (stereo not given)	DT40 TDP1 CPT 15µM, TDP1 cell noCPT 18µM
CC(C)n1c(SCC(=O)Nc2nc3c(s2)CCCC3)nc2c1c(=O)n(C)c(=O)n2C	DT40 TDP1 CPT 12µM, IL1B secr inh inconclusive, TDP1 cell noCPT 2.9µM
CCOc1ccc(OCC)c(S(=O)(=O)N2CCCCC2C)c1 (stereo not given)	DT40 TDP1 CPT 23µM, TDP1 cell noCPT inconclusive
c1ccc2c(OCCCCN3CCCC3)cccc2c1	DT40 TDP1 CPT inconclusive, TDP1 cell noCPT 26µM (no result: TDP1 block)
COc1ccc(C(=O)O/N=C2\CCS(=O)(=O)c3sccc32)cc1	none
C#Cc1ccc(CN2CCC(C(=O)Nc3ccc(Oc4ccccc4)nc3)CC2)cc1	DT40 TDP1 CPT 15µM, TGFb inhibitor inconclusive, IL1B secr inh inconclusive, TDP1 cell noCPT inconclusive
CN(C)CCCN(C(=O)c1ccc2ccccc2c1)c1nc2cc3c(cc2s1)OCO3	DT40 TDP1 CPT 21µM, IL1B secr inh -93, TDP1 cell noCPT inconclusive
CCOC(=O)c1cnc(NCc2ccc(Cl)cc2)c2ccccc12	DT40 TDP1 CPT inconclusive, TGFb inhibitor inconclusive (no result: IL1B secr inh)
CCC(NC(=O)c1ccccc1NC(=O)c1ccco1)C(=O)NNC(=O)c1ccc(OC)cc1 (stereo not given)	IL1B secr inh -120
CCc1ccccc1NC(=O)CN1C(=O)CCn2nc(-c3cccn3C)cc21	none (no result: IL1B secr inh)
